The values that follow come from PubChem BioAssay AID836 (Columbia University Molecular Screening Center, 2007).

Molecules are shown by their SMILES. Among all 91,000 compounds or so, about 160 (0.18%) were called active.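 Rule for the calls: active = inhibition above the batch mean plus 3 SD and confirmed as a hit by visual image inspection (cut at about 30% in these data, passing the limit was not always enough); inconclusive = above the inhibition threshold but rejected on visual inspection; inactive = the rest.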 The sample as a whole holds a higher share of actives than the screen did.

The nature of the assay: disruptors of actin filament network in HUVEC – imaging, phalloidin staining, high-content imaging, primary screen (AID 836). The note with it: HUVEC TNFa F-actin phalloidin imaging, at 2 µM, stronger effect = higher value.
As a reminder, the inhibition is the relative decrease from the control value, in per cent. With `Cc1cccc(NC(=O)c2ccc(OCC(=O)NCc3ccccc3)cc2)c1C`, the inhibition is 4.9% (inactive).

On to `CCN(CC)C(=O)CSC1c2ccccc2C(=O)N1c1ccccc1` (stereo not given), for which the inhibition was -35.9% (inactive).

For `N#C/C(=C/c1ccc(Cl)cc1)NC(=O)c1ccccc1`, the inhibition is -6.5% (inactive).

Regarding `O=C(NC1CCN(C(=S)NCc2ccco2)CC1)c1ccc(F)cc1`, the inhibition is 9.8% (inactive).

With `CC1Cc2ccccc2N1CC(=O)Nc1ccc2c(c1)OC(F)(F)O2` (stereo not given), the inhibition was -0.7% (inactive).

`O=C1c2oc3ccc(Br)cc3c(=O)c2C(c2cccc(F)c2)N1CCO` (stereo not given): the inhibition is 7.4% (inactive).

As to `c1ccc(C2CCC(N3CCC(N4CCCCC4)CC3)CC2)cc1` (stereo not given), the inhibition is 26.6% (inactive).

On to `CCC(=O)NC(NCC1CCCO1)C(Cl)(Cl)Cl` (stereo not given), for which the inhibition was -23.7% (inactive).

Consider `CCCCCOC(=O)NCCOC(=O)Nc1ccc(C(=O)OCC)cc1`, for which the inhibition is 8% (inactive).

As to `Cc1ccc(N2CCN(C3=NC(=O)/C(=C\c4cccs4)S3)CC2)cc1`, the inhibition was 24.1% (inactive).

Take `O=C(CCc1ccc(S(=O)(=O)N2CCOCC2)cc1)Nc1ccc2ccccc2c1`: the inhibition was -5% (inactive).

As for `CCOC(=O)CSc1nc2sc3c(c2c(=O)[nH]1)CC(C)(C)OC3`, the inhibition was 4.9% (inactive).

With `O=C(NC1CCCCC1)c1cc([N+](=O)[O-])ccc1N1CCOCC1`, the inhibition is -40.7% (inactive).

For `c1ccc2c(CSCc3nc4ccccc4[nH]3)cccc2c1`, the inhibition was -12.1% (inactive).

As to `Cc1cccc(CSc2nnc(NC(=O)CSc3nnc(C)s3)s2)c1`, the inhibition was -21.1% (inactive).

As to `O=C1c2cccc3cc(Br)cc(c23)C(=O)N1Nc1ccccc1`, the inhibition was -0.3% (inactive).

For the molecule `COc1ccc(Nc2nc(-c3ccccc3)cs2)cc1`, the inhibition is 11.3% (inactive).

Consider `Cc1nc(NC2=NC(C(=O)Nc3ccc(Cl)cc3)CC(=O)N2)nc2ccccc12` (stereo not given), for which the inhibition was 7.9% (inactive).

As for `COc1ccc(/C=N/Nc2nc3ccccc3c(=O)[nH]2)cc1`, the inhibition is 0.1% (inactive).

On to `COc1ccc(/C=C(/NC(=O)c2ccc(C)cc2)c2nc3ccccc3[nH]2)cc1OC`, for which the inhibition is 24.6% (inactive).

On to `O=C(COc1ccc(Br)cc1F)NC1CCN(Cc2ccccc2)CC1`, for which the inhibition is -0.2% (inactive).

For the molecule `Cc1ccc(-c2csc(N(Cc3ccco3)C(=O)c3cccs3)n2)cc1`, the inhibition was 5.4% (inactive).

For `COc1ccc(-c2csc3nc(-c4ccccc4F)oc(=O)c23)cc1OC`, the inhibition is -3.2% (inactive).

For `Nc1c(-c2ccc(F)cc2)cnc2ncnn12`, the inhibition is 21.9% (inactive).

Take `Cc1cccc(C)c1NC(=O)c1ccc(CN2CCc3ccccc3C2)cc1`: the inhibition was -19.9% (inactive).
